According to PubChem BioAssay AID652115 (Broad Institute, 2013):
Screen size: about 330,000 compounds; about 3,800 (1.2%) were called active. For the sample, actives were picked, then their nearest neighbours and some compounds at random. Values without a mark were called inactive. Rule as the data show it: active = inhibition above about 15%; inconclusive = no clear call, values can overlap the other calls; inactive = below that.

The molecules below were run against NAD-dependent protein deacylase sirtuin-5, mitochondrial (Homo sapiens) (UniProt Q9NXA8) (assay: SIRT5 desuccinylase inhibitors, primary screen, biochemical, fluorescence imaging, single point, set 5 (AID 652115)). Conditions: Purified SirT5, succinyl-peptide AMC, trypsin-coupled fluorescence; at 15 µM; hits give high values.
Chain of NAD-dependent protein deacylase sirtuin-5, mitochondrial (Homo sapiens) (Q9NXA8 whole entry, looked up): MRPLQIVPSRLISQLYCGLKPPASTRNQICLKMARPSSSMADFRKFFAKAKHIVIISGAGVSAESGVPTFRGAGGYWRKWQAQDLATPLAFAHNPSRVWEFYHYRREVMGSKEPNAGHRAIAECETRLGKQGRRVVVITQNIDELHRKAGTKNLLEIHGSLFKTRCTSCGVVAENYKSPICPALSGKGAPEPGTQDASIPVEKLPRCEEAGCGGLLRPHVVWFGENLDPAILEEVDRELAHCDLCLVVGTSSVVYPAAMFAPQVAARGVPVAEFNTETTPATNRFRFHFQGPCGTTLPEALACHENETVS
`CCCN1C[C@@H](C)[C@@H](OC)CN(C)C(=O)c2cc(NC(=O)NC3CCCCC3)ccc2OC[C@H]1C` was tested, and the inhibition was 0.947%.
`C[C@@H]1CN([C@H](C)CO)C(=O)c2cc(NS(=O)(=O)c3ccc(F)cc3)ccc2O[C@H]1CN(C)Cc1ccncc1` showed an inhibition of -0.686%.
Molecule `C[C@@H]1CCCCO[C@@H](CN(C)Cc2ccc3c(c2)OCO3)[C@H](C)CN([C@@H](C)CO)C(=O)c2cc(NS(C)(=O)=O)ccc2O1` has an inhibition of -3.83%.
For `C[C@@H](NC(=O)C[C@H]1C=C[C@@H](NC(=O)CN2CCOCC2)[C@@H](CO)O1)c1ccccc1`, the inhibition was 0.512%.
`CO[C@@H]1CN(C)C(=O)c2cc(NS(=O)(=O)c3cccc(F)c3)ccc2OC[C@@H](C)NC[C@@H]1C` gave an inhibition of -3.7%.
With `O=C(C[C@H]1C[C@@H]2c3cc(NC(=O)C4CCC4)ccc3O[C@@H]2[C@H](CO)O1)NCCN1CCCCC1` the inhibition was -1.29%.
In the case of `CO[C@H]1CN(C)C(=O)c2ccc(NC(=O)c3ccno3)cc2OC[C@@H](C)N(S(C)(=O)=O)C[C@H]1C`, the inhibition is reported as 17% (active).
Work on `CN(C)CC(=O)N1[C@@H](C#N)[C@@H](c2ccccc2-c2ccccc2F)[C@@H]1CO` yielded an inhibition of -0.215%.
`COc1ccccc1NC(=O)CCCc1c[nH]c2ccccc12` showed an inhibition of -1.4%.
With `Cc1ccc(S(=O)(=O)Nc2ccc3c(c2)C(=O)N([C@H](C)CO)C[C@H](C)[C@H](CN(C)S(=O)(=O)c2ccc(F)cc2)OCCCC[C@@H](C)O3)cc1` the inhibition was 4.66%.
In the case of `CCCN1[C@H](C(=O)NC2Cc3ccccc3C2)[C@@H](CO)[C@@H]2Cn3c(cccc3=O)[C@@H]21`, the inhibition is reported as 2.03%.
In the case of `C[C@@H]1CN([C@@H](C)CO)S(=O)(=O)c2ccc(/C=C/c3ccccc3)cc2O[C@H]1CN(C)C(=O)Nc1cc(F)ccc1F`, the inhibition is reported as -3.9%.
`COCCNC(=O)C[C@H]1C[C@H]2c3cc(NS(C)(=O)=O)ccc3O[C@H]2[C@H](CO)O1` showed an inhibition of -4.62%.
`COc1ccc2c3c([nH]c2c1)[C@H](CO)N(Cc1nccs1)CC31CCN(Cc2ccncc2)CC1` showed an inhibition of 1.68%.
`O=S(=O)(c1ccc(F)cc1)N1CC[C@@H]2[C@@H](CO)Nc3ccc(-c4ccccc4F)cc3[C@@H]21` gave an inhibition of 7.3%.
`O=C(NCCc1ccc(F)cc1)c1ccc2nccnc2c1` was tested, and the inhibition was 16% (active).
`COc1ccc(S(=O)(=O)NCCc2c[nH]c3ccccc23)cc1OC` was tested, and the inhibition was 21.4% (active).
`O=C(C[C@@H]1C[C@@H]2c3cc(NC(=O)Nc4ccc(F)cc4)ccc3O[C@@H]2[C@H](CO)O1)NCC(F)(F)F` was tested, and the inhibition was -3.74%.
For `COc1ccccc1OCC(=O)OCc1cc(-c2ccco2)on1`, the inhibition was 18.8% (active).
With `CCNC(=O)C[C@@H]1CC[C@@H]2[C@H](COc3ccc(NS(=O)(=O)c4ccccc4C)cc3C(=O)N2C)O1` the inhibition was -4.85%.
For `COCC(C)n1c(SCc2ccc(C(=O)OC)o2)nc2ccccc2c1=O` (configuration not stated), the inhibition was 1.17%.
`C[C@@H](NC(=O)C[C@H]1C[C@H]2c3cc(NC(=O)C4CCOCC4)ccc3O[C@H]2[C@@H](CO)O1)c1ccccc1` was tested, and the inhibition was -0.41%.
In the case of `O=C(Nc1nnc(C2CC2)s1)c1ccccn1`, the inhibition is reported as 23.4% (active).
For `C[C@@H]1CN([C@@H](C)CO)S(=O)(=O)c2ccc(C#CCN(C)C)cc2O[C@@H]1CN(C)S(=O)(=O)c1cccc(F)c1`, the inhibition was 2.43%.
With `C[C@H]1CN([C@@H](C)CO)C(=O)c2cc(NC(=O)Nc3ccc4c(c3)OCO4)ccc2O[C@@H]1CN(C)CC1CCCCC1` the inhibition was 6.87%.
For `C[C@@H]1CN([C@@H](C)CO)S(=O)(=O)c2ccc(/C=C/c3ccccc3)cc2O[C@H]1CN(C)Cc1ccccc1`, the inhibition was -1.92%.
In the case of `CC(=O)N(C)C[C@H]1Oc2ncc(-c3cccc(F)c3)cc2C(=O)N([C@@H](C)CO)C[C@H]1C`, the inhibition is reported as 25.3% (active).
